Data on 24 compounds can be found in PubChem BioAssay (Tox21).

Records with an inconclusive call do not appear. The source made the active and inactive calls. Unless noted, calls follow the shape of the dose curve; as a rule, active = well fitted curve in the direction sought with a large enough effect in the repeat runs; inconclusive = weak or mixed curves; inactive = no such curve, though single readings can be large; an effect the other way counts as inactive or inconclusive.

Assay [1] is described as follows: qHTS assay for small molecule agonists of the p53 signaling pathway - cell viability (AID 651633; calls by dose curve;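 also: p53RE-bla HCT reporter cells with a stable beta-lactamase p53 reporter; series mostly up to about 83 µM; nearly all actives have a fitted effect of over 30% in size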). In a few lines: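 Viability counter-read: CellTiter-Glo luminescence (30 min, room temperature) in the same p53RE-bla plates. These plates had been exposed to compounds for 16 h at 37 C.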
(In qHTS, concentration-response curves come from the screen itself.)

Assay [2] is described as follows: qHTS assay for small molecule disruptors of the mitochondrial membrane potential - cell viability (AID 720634; calls by dose curve; also: nearly all actives have a fitted effect of over 20% in size; also: potency is read from the fitted curve at half-maximal effect). In a few lines: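 Cytotoxicity was measured by ATP quantitation in HepG2 wells that had first been treated with compound for 1 hr and stained with m-MPI dye; CellTiter-Glo incubation was 30 min at room temperature.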
Assay [3] can be described thus: qHTS assay for small molecule disruptors of the mitochondrial membrane potential (AID 720635). Also: potency is read from the fitted curve at half-maximal effect. In a few lines: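 Mitochondrial membrane potential tracked with Mito-MPS dye, red aggregates (ex 540/em 590 nm) against green monomers (ex 490/em 535 nm). Compound treatment 1 hr at 37C, dye 30 min in HepG2.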
Assay [4] in a line: qHTS assay to test for compound auto fluorescence at 590 nm (red) in HepG2 cells (AID 720674). In a few lines:
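Red autofluorescence (Ex/Em 540/590 nm, Rose Bengal sodium equivalents) was measured in HepG2 cells, 2,000 per well in MEM plus 10% FBS, plated overnight at 37 C. Readings were taken 1 hr after adding 23 nL compound or DMSO, at 37 C and 5% CO2.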

A short description of assay [5]: qHTS assay to test for compound auto fluorescence at 535 nm (green) in HepG2 cells (AID 720675).
Assay [6] can be described thus: qHTS assay to test for compound auto fluorescence at 460 nm (blue) in HEK293 cells (AID 720678). In a few lines: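 Blue-channel (Ex/Em 405/460 nm) intensity measured in HEK293 cultures after overnight compound exposure at 37C; signal expressed relative to triamterene. Cells plated 2,000 per well in 10% dialyzed FBS medium and allowed 4-5 hr to attach.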
Assay [7] in a line: qHTS assay to test for compound auto fluorescence at 590 nm (red) in HEK293 cells (AID 720679). In a few lines: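 Red-channel autofluorescence (Ex/Em 540/590 nm; Rose Bengal sodium reference) was measured after overnight 37C, 5% CO2 exposure of attached HEK293 cells, 2,000 per well in medium with 10% dialyzed FBS.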
Assay [8] can be described thus: qHTS assay for small molecules that induce genotoxicity in human embryonic kidney cells expressing luciferase-tagged ATAD5 (AID 651632). Also: nearly all actives have a fitted effect of over 15% in size. In a few lines:
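Cells were seeded at 2,000 per well, dosed with compound, and incubated 16 hr at 37C in 5% CO2. Luciferase activity was then quantified after a 30 min room-temperature incubation with Amplite.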

Assay [9] is described as follows: qHTS assay for small molecules that induce genotoxicity in human embryonic kidney cells expressing luciferase-tagged ATAD5 - cell viability (AID 651634; calls by dose curve; also: nearly all actives have a fitted effect of over 25% in size; also: potency is read from the fitted curve at half-maximal effect). In a few lines: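 Cells (HEK293T, luciferase-tagged ATAD5) are seeded at 2,000 per well, dosed with compound or DMSO vehicle, and incubated 15.5 hr at 37C and 5% CO2. CellTiter-Fluor is added for 30 min before fluorescence is measured.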

With `COC(=O)C1=CCCN(C)C1`, the Potency entry in assay [1], in assay [2] and in assay [3] was “inactive” throughout. Also, the compound was classed as inactive in assay [4], in assay [5], in [6] and in assay [7].
Take `CCOP(=S)(OCC)SCSP(=S)(OCC)OCC`: the Potency result in assay [8] and in assay [9] was “inactive” throughout. The outcome in assay [4], in assay [6] and in assay [7] was inactive.
As for `CC1CN1P(=O)(N1CC1C)N1CC1C` (configuration not stated), the Potency result in [9] and in [2] was “inactive” throughout. For the same compound, the compound was called inactive in assay [4], in assay [5], in assay [6] and in assay [7].
Turning to `O=C1OC(c2ccc(O)c(S(=O)(=O)O)c2)(c2ccc(O)c(S(=O)(=O)O)c2)c2c(Br)c(Br)c(Br)c(Br)c21`, the Potency result in assay [8] and in [2] was “inactive” each time. Further, the call in assay [4], in assay [5], in assay [6] and in assay [7] was inactive.
`CCCCOP(=O)(O)OCCCC`: the Potency entry in [8], in assay [9], in [2] and in assay [3] was “inactive” in each case. For the same compound, the compound was called inactive in assay [4], in [5], in assay [6] and in [7].
Take `ClC(Cl)Br`: the Potency result in assay [1], in assay [9], in assay [2] and in assay [3] was “inactive” throughout. Besides, the outcome in assay [4], in [5], in assay [6] and in assay [7] was inactive.
For the compound `O=C(Cc1ccccc1)OCc1ccccc1`, the Potency result in assay [8], in [9] and in [2] was “inactive” in each case. In addition, the call in assay [4], in assay [5], in assay [6] and in assay [7] was inactive.
`C#CCN1C(=O)COc2cc(F)c(N3C(=O)C4=C(CCCC4)C3=O)cc21`: the Potency result in [9] is “inactive”. Further, the compound was classed as inactive in assay [4], in assay [5] and in [6].
Take `COc1cc(C[C@@H](C)N)c(OC)cc1C`: the Potency entry in [8], in [9], in assay [2] and in [3] was “inactive” in each case. In assay [4], the outcome was inactive.
Consider `Nc1c(Br)cc([N+](=O)[O-])cc1[N+](=O)[O-]`, for which the Potency entry in assay [8] was “inactive”. Besides, the results for the Potency in assay [9], in assay [2] and in assay [3] were 49.1 µM (active), 61.8 µM (active) and 8.73 µM (active), respectively. The compound was called inactive in [4], in assay [5], in assay [6] and in assay [7].
With `O=[N+]([O-])c1cccc(O)c1`, the Potency entry in [1], in assay [9] and in [2] was “inactive” each time. Further, in assay [3], the Potency is 43.4 µM (active). The outcome in assay [4] and in assay [7] was inactive.
As to `CCOP(=O)(OCC)OP(=O)(OCC)OCC`, the Potency entry in [9], in assay [2] and in [3] was “inactive” each time. The call in [4], in assay [5], in assay [6] and in assay [7] was inactive.
`CNC(=O)Oc1c(C(C)(C)C)cc(C)cc1C(C)(C)C`: the Potency entry in assay [1], in assay [9] and in assay [2] was “inactive” throughout. Also, the compound was classed as inactive in assay [4], in assay [5], in assay [6] and in assay [7].
On to `CN1C(=S)CN=C(c2ccccc2)c2cc(Cl)ccc21`, for which the Potency result in assay [1], in [9] and in [2] was “inactive” in each case. The call in assay [5] and in assay [7] was inactive.
In the case of `OCCBr`, the Potency entry in assay [8], in assay [9], in assay [2] and in assay [3] was “inactive” throughout. Besides, the outcome in [4], in assay [5], in assay [6] and in assay [7] was inactive.
As to `CC(C)(C)OC(=O)c1ncn2c1[C@@H]1CCCN1C(=O)c1c(Br)cccc1-2`, the Potency result in [8], in [9] and in assay [2] was “inactive” each time. Also, the call in assay [4], in [6] and in assay [7] was inactive.
With `CNC(=O)N(C)c1nc2ccccc2s1`, the Potency result in assay [9], in assay [2] and in assay [3] was “inactive” throughout. Also, the call in assay [4], in [5], in [6] and in [7] was inactive.
Regarding `O=C(O)c1cccc(Cl)c1`, the Potency result in assay [8], in assay [9] and in assay [2] was “inactive” in each case. For the same compound, the call in assay [5], in [6] and in assay [7] was inactive.
Take `CCC(C)(C)c1cc(-n2nc3ccccc3n2)c(O)c(C(C)(C)CC)c1`: the Potency entry in assay [2] and in assay [3] was “inactive” throughout. The outcome in assay [4], in assay [5], in [6] and in assay [7] was inactive.
In the case of `O=C(O)C(Br)CBr` (configuration not stated), the Potency result in [9], in assay [2] and in assay [3] was “inactive” in each case. Besides, the compound was called inactive in [4], in [5] and in assay [6].
Take `CNC(=O)Oc1cccc(C(C)C)c1`: the Potency result in assay [9] and in [2] was “inactive” throughout. The outcome in assay [4], in assay [5] and in assay [6] was inactive.
As to `CC1(C)COP(Oc2ccccc2)OC1`, the Potency entry in [1], in assay [2] and in assay [3] was “inactive” each time. Besides, the outcome in assay [4], in assay [5], in assay [6] and in [7] was inactive.
Turning to `CCCCOC(=O)c1ccccc1N`, the Potency entry in [8] and in [2] was “inactive” throughout. In addition, the call in assay [4], in assay [6] and in [7] was inactive.
On to `CCCSP(=O)(OCC)Oc1ccc(Br)cc1Cl` (configuration not stated), for which the Potency entry in [8] was “inactive”. Moreover, the Potency in assay [2] was 16.7 µM (active); in [3], 1.05 µM (active). For the same compound, the result in assay [4], in [5], in assay [6] and in assay [7] was inactive.
